Drawing on PubChem BioAssay, this text covers inhibition for 40 compounds.

Values joined by “and” are separate entries in the source; they are usually repeats but may differ in a detail not shown here. Equal entries are not always repeated. A number with no mark means an inactive call. Active and inactive are the calls of the source.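 How the source made its calls: active means inhibition above 50%; inactive means the rest.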

For orientation: inhibition means the relative decrease from the control value, in per cent.

The nature of this assay: human hepatoma cell viability loss – ATP luminescence, cytotoxicity control for P. falciparum antimalarial project, primary screen (AID 2303).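 Further: 0% = DMSO wells and 100% = digitonin-killed cells.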 Conditions: HepG2 viability, 24-48 h, at 10 µM, stronger effect = higher value.
Regarding `CC(=O)N/N=C/[C@H](CCc1ccccc1)NC(=O)[C@H](CC(C)C)NC(=O)c1ccc(OCCN2CCOCC2)cc1`, the inhibition was 4%.

Regarding `CN1CCN(Cc2ccc(-c3cc4nccc(Nc5ccc(Oc6ccccc6)cc5)c4cc3Cl)o2)CC1`, the inhibition is 3%.

Regarding `Cc1ccc(NCc2cccc(F)c2)cc1S(=O)(=O)N[C@@H]1CCN(C#N)C1`, the inhibition is 13%.

Consider `COc1ccc(NC(=O)N2CCN(CCCCCNC(=O)/C=C/c3ccc(C(F)(F)F)cc3)CC2)cc1Cl`, for which the inhibition is 25%.

In the case of `NC1=NC(c2ccccc2)(c2cccc(O)c2)C(=O)N1CCCc1ccccc1` (stereo not given), the inhibition is -2%.

With `COc1c(C2CCN(CCCCNC(=O)c3noc(-c4ccc(C#N)cc4)n3)CC2)ccc2c1CCCC2`, the inhibition is 32%.

With `Cc1noc(C)c1-c1ccc2c(Nc3ccccc3C(C)(C)C)c(C(=O)NCc3ccc(OC(C)C)cc3)cnc2c1`, the inhibition was -3%.

Take `Cc1cc(=O)c(-c2ccc(Oc3cccc(C(F)(F)F)c3)cc2)c(C)[nH]1`: the inhibition was 8% and 14%.

As for `O=c1cc(NCCCNCc2cc(Cl)cc(Cl)c2OCc2ccccc2)[nH]c2ccccc12`, the inhibition was -4%.

In the case of `O=C(NCCCCN1CCC(c2ccc(OC(F)(F)F)cc2)CC1)c1ccc(NC(=O)c2ccc(Cl)cc2)cc1`, the inhibition was 24%.

With `Cc1cc(NCCC(=O)NCCc2ccccc2)nc(NCCc2ccc(F)cc2)n1`, the inhibition was 0%.

Regarding `O=C(/C=C/c1ccc(Cl)c(Cl)c1)NC1CCN(Cc2ccc(O)cc2)CC1`, the inhibition was -1%.

On to `c1ccc(Oc2cccc(Nc3ccnc4ccccc34)c2)cc1`, for which the inhibition was 48%.

`Cc1cccc2[nH]c(-c3ccc(-c4cccc(NC(=O)NCc5cccc(F)c5)c4)cc3)nc12`: the inhibition is 27%.

Regarding `Cc1ccc(NC(=O)NCCCCCN2CCC(c3c[nH]c4ccccc34)CC2)cc1I`, the inhibition was 96% (active).

As to `COc1ccc(Cn2c(SCc3ccc(C)cc3)nc3cc(OC)c(OC)cc3c2=N)cc1Cl`, the inhibition is 50% (active).

In the case of `COc1ccc(NC(=O)c2cc(-c3ccc(NC(C)=O)cc3)cnc2N)cc1`, the inhibition is 10%.

As for `O=C(NCCc1ccc(Cl)c(Cl)c1)c1ccc(CNC(=O)c2ccc(O)c(-c3ccc(Cl)c(Cl)c3)c2)cc1`, the inhibition is 0%.

As to `CCN(CC)C(=NCCCCCCN=C(NC(N)=NCc1cccc(Cl)c1)N(CC)CC)NC(N)=NCc1cccc(Cl)c1`, the inhibition is 17%.

As to `CNCCNCc1cccc(-c2ccc(-c3nc4ccc(C(F)(F)F)cc4[nH]3)cc2)c1`, the inhibition was 21%.

Take `COc1ccc(-c2cccc(NC(=O)c3ccc(F)cc3)c2)cc1CNC(C)C`: the inhibition is 32%.

Take `O=C1Nc2cccc3c2C1(CCCCN1CCC(c2cc4ccncc4[nH]2)CC1)CCC3` (stereo not given): the inhibition was -1% and -8%.

With `O=C(/C=C/c1ccc(Cl)c(Cl)c1)NCCCCCN1CCC(NC(=O)Nc2cccc(C(F)(F)F)c2)CC1`, the inhibition is 61% (active).

Consider `O=C(/C=C/c1ccc(Cl)c(Cl)c1)NC1CCC(CN2CCC(c3c[nH]c4ccncc34)CC2)CC1` (stereo not given), for which the inhibition is 16%.

For `Cc1cc(-c2ccc(O)c(CNC3CCCCC3)c2)cnc1N`, the inhibition was 27%.

As for `O=C(Nc1cccc(-c2ccc(-c3nc4ccc(F)cc4[nH]3)cc2)c1)c1cccnc1`, the inhibition was 27%.

As for `COc1ccc2ncc(F)c(CCN3CC[C@H](NCc4cc5c(s4)CCCN5)[C@H](O)C3)c2n1`, the inhibition is 2%.

As for `CN(C)C(=O)C(CC(=O)NCc1ccccc1Cl)N(C)C` (stereo not given) (tested in a mixture with another compound), the inhibition was 7%.

For `CC(C)Oc1ccc2c(c1)OC(c1ccccc1)(C(F)(F)F)NC2=O` (stereo not given), the inhibition is -6%.

Take `COc1ccc2ncc(F)c(CCN3CCC(CNC(=O)C(=O)c4c[nH]c5ccccc45)CC3)c2n1`: the inhibition was 48%.

As to `COc1ccc(C2C(C(=O)Nc3ccccc3)=C(C)Nc3c(C(=O)Nc4ccccc4)cnn32)cc1` (stereo not given), the inhibition is 13%.

`Cc1cccc2[nH]c(-c3ccc(-c4ccc(CN5CCCCC5CO)cc4)cc3)nc12` (stereo not given): the inhibition was 32%.

As to `COc1cc(Cc2cnc(N)nc2N)cc(OCCCCc2nn[nH]n2)c1OC`, the inhibition is 7%.

On to `CC(C)(C)NC(=O)COC(=O)c1c2c(nc3ccccc13)C(=Cc1ccc3c(c1)OCO3)CCC2`, for which the inhibition is 7%.

Take `CN1CCC(C(=O)Nc2cccc(-c3ccc(-c4nc5ccc(C(F)(F)F)cc5[nH]4)s3)c2)CC1`: the inhibition was 29%.

Consider `COCc1cccc(-c2cc(-c3ccc(S(C)(=O)=O)cc3)cnc2N)c1`, for which the inhibition was 10%.

With `NC(=O)COc1cccc2c1CCN(CCN1CCC(NC(=O)c3ccc(-c4ccc(Cl)cc4)cc3)CC1)C2`, the inhibition is 44%.

On to `O=c1cc(NCCCNCc2ccc(Cl)c(Cl)c2)[nH]c2cc(Cl)ccc12`, for which the inhibition is 1%.

Consider `Cn1nccc1C(=O)NCCNCc1ccc(-c2ccc(-c3nc4ccc(C(F)(F)F)cc4[nH]3)cc2)cc1`, for which the inhibition is 35%.

For the compound `FC(F)(F)c1cccc(C=NNc2nc3ccccc3[nH]2)c1`, the inhibition was 1%.
